The source of these data is PubChem BioAssay AID2410 (Southern Research Specialized Biocontainment Screening …, 2010).

Screen size: about 2,500 compounds; about 2,100 (84%) were called active.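 How the source made its calls: active means toxic compounds, whose cell viability fell below 70% of untreated control cells; inactive means the rest.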 So high a share suggests a set chosen from earlier hits. The list is a sample of the results. Results with a measured potency or affinity are listed apart.

This experiment can be described thus: HEp-2 cell cytotoxicity, dose response, cytotoxicity control for RSV inhibitor project, HTS (AID 2410).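 Further: cells exposed to compound for six days before readout.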 The conditions noted are these: HEp-2 viability, luminescence, cytotoxicity counter-screen; series mostly up to 50 µM. For orientation: Counterscreens check selectivity or assay interference.
With `CCOc1cc(/C=N/O)cc(Br)c1OCc1ccc(Cl)cc1`, the outcome was inactive.

Consider `COc1ccc(OC)c(-n2c(SCC(=O)NCc3ccco3)nnc2-c2c[nH]c3ccccc23)c1`, for which the compound was classed as inactive.

Consider `O=c1[nH]c(/C=C2\C=Nc3ccccc32)c(O)n1Cc1ccccc1F`, for which the compound was called inactive.

For the compound `COc1ccc(-c2nc[nH]c2[N+](=O)[O-])cc1`, the compound was classed as inactive.

Take `C=CCN1C(=O)N(/C=C/C)c2cccc3cccc1c23`: the call was inactive.

Regarding `CCOC(=O)C1=C(C)N=c2s/c(=C/c3ccc(OCC(=O)O)c(OC)c3)c(=O)n2C1c1ccc(Cl)cc1` (stereo unspecified), the compound was called inactive.

For `CCCC(c1nnnn1CC(=O)OCC)N(Cc1cc2c(C)cc(C)cc2[nH]c1=O)C1CCCC1` (stereo unspecified), the call was inactive.

Turning to `COc1ccc(NC2c3ncccc3C(=O)N2Cc2cccs2)cc1` (stereo unspecified), the call was inactive.

With `CC(=O)Nc1ccc2c(CSc3nnc(N)s3)cc(=O)oc2c1`, the compound was classed as inactive.

Consider `C=CCSc1nnc2nc3c(nn12)c1cc(C)ccc1n3CC=C`, for which the call was inactive.

`c1csc(-c2nn3c(Cn4cnc5ccccc54)nnc3s2)c1`: the compound was called inactive.

In the case of `O=C1c2ccccc2C(=O)N1CCCCN(C(=O)c1ccco1)c1ccc(Cl)cc1`, the compound was classed as inactive.

In the case of `NC(=O)N\N=C/C=C/C=C/c1ccc(F)cc1`, the result was inactive.

As for `CNC(=S)N/N=C(\C)c1cccc(C(F)(F)F)c1`, the outcome was inactive.

For the compound `Nc1ccc(C(=O)N/N=C2\CCCc3c2[nH]c2ccccc32)cc1`, the call was inactive.

With `CCC(=O)N(CC(=O)Nc1sc(C)c(C)c1C(N)=O)C1CCCC1`, the compound was classed as inactive.

In the case of `COc1ccccc1CN1C[C@@H]2C[C@@H](c3ccc(C)c(C)c3)N3CCC[C@@]23C1=O`, the result was inactive.

Take `Cc1ccc(C(=O)N/C(=C\c2ccc(C(C)C)cc2)C(=O)NCCCN2CCOCC2)cc1`: the compound was called inactive.

Take `Cc1ccc(-c2nc3cc(N)ccc3o2)c(C)c1`: the call was inactive.

For the compound `CCCC(=O)Nc1ccc(-c2nc3cc(C)c(C)cc3o2)cc1`, the call was inactive.

On to `Cc1cc2nc(-c3ccc(NC(=O)C(C)C)cc3)oc2cc1C`, for which the result was inactive.

On to `O=C(c1ccc(F)cc1Cl)N(c1ccccn1)C1CCCCC1`, for which the call was inactive.

On to `c1csc(-c2nn3c(Cn4nnc5ccccc54)nnc3s2)c1`, for which the compound was called inactive.

Turning to `Cn1c(NCc2cc(Br)ccc2O)nc2ccccc21`, the compound was called inactive.

On to `COc1cc(C)c2occ(/C(C)=N\O)c2c1`, for which the compound was classed as inactive.

Take `COc1cc(/C=C(\C#N)c2nc3ccccc3s2)ccc1OCC(=O)Nc1ccccc1`: the call was inactive.

As to `O=C(Oc1ccc(-c2cnc3ccccc3n2)cc1)c1ccco1`, the call was inactive.

With `OCCC1CN(Cc2cccn2-c2nccs2)CCN1CCc1ccccc1` (stereo unspecified), the outcome was inactive.

Turning to `CS(=O)(=O)c1ccc(Cl)c(NC(=O)c2ccc3ccccc3c2)c1`, the outcome was inactive.

On to `CCOC(=O)c1c(NC(=O)C2COc3ccccc3O2)sc2c1CC(C)(C)NC2(C)C` (stereo unspecified), for which the outcome was inactive.

Consider `O=C(Nc1ccccn1)C1COc2ccccc2O1` (stereo unspecified), for which the outcome was inactive.

On to `O=C(CCn1c(=O)c2ccccc2n(Cc2cc(=O)n3ccccc3n2)c1=O)NCc1ccco1`, for which the result was inactive.

As to `NC(=O)COc1ccc2c3c(c(=O)oc2c1)CCCCC3`, the compound was called inactive.

`CCOC(=O)c1c(C)oc2c1cc(O)c1ccccc12`: the result was inactive.

With `Cn1c2ccccc2c2cc([N+](=O)[O-])ccc21`, the compound was called inactive.

Regarding `CC(=O)Cc1nsc(NC(=O)c2oc(-c3ccccc3Cl)cc2C)n1`, the result was inactive.

For `Cc1ccc(NC(=O)c2ccc(NS(=O)(=O)c3cccc4cccnc34)cc2)cc1`, the outcome was inactive.

Regarding `Cn1c(=O)c2c3c(sc2n2cnnc12)CCC3`, the call was inactive.

For the compound `Cc1ccc(S(=O)(=O)N2CCC(C(=O)OCC(=O)N3CCCC3=O)CC2)cc1C`, the compound was classed as inactive.

`O=C(CNC(=O)c1ccco1)N=Nc1c(O)[nH]c2ccc([N+](=O)[O-])cc12`: the outcome was inactive.

With `O=C(N=Nc1c(O)[nH]c2ccc([N+](=O)[O-])cc12)c1ccccc1[N+](=O)[O-]`, the compound was called inactive.

As to `COc1ccc(Cl)cc1NC(=O)C1(c2cccs2)CCOCC1`, the result was inactive.

As to `COc1ccccc1CNC(=O)C1CCCN1S(=O)(=O)c1cccc2cccnc12` (stereo unspecified), the outcome was inactive.

Consider `Cc1ccc(NC(=O)CN(C)S(=O)(=O)c2cccc3cccnc23)c(C)c1`, for which the call was inactive.

As for `Cc1ccc(-c2csc3nc(C)n(N)c(=O)c23)o1`, the outcome was inactive.

`C=C(C)C(=O)Nc1cccc(C2=NOC3(C2)C[C@@H](C(N)=O)N(C(=O)c2ccc(OC)cc2)C3)c1` (stereo partly specified): the call was inactive.

In the case of `CCOC(=O)c1ccc2[nH]c3c(c2c1)CN(C)CC3`, the call was inactive.

For `C/C(N)=C(/C#N)C(=O)COC(=O)c1cc2c(s1)CCCC2`, the compound was called inactive.

Take `CNS(=O)(=O)c1ccc(OC)c(-c2nnc3c4ccccc4c(C)nn23)c1`: the result was inactive.

On to `COc1ccc(C(C(=O)NC2CCCC2)N(C(=O)c2snc(C(N)=O)c2N)c2cc(C)ccc2OC)cc1OC` (stereo unspecified), for which the compound was called inactive.

With `C=C(C)Cn1c(N2CC(C)CC(C)C2)nc2c1c(=O)[nH]c(=O)n2C` (stereo unspecified), the call was inactive.

For `Brc1cccc(-c2nc(-c3ccncc3)no2)c1`, the result was inactive.

In the case of `CC(C)(C)c1cc(NC(=O)c2cc(F)c(F)c(F)c2F)no1`, the compound was classed as inactive.

For the compound `Cc1ccc(N2C=Nc3ccc(C)c4nc(C)cc2c34)cc1`, the outcome was inactive.

In the case of `CC1(C)CC(=O)C2=C(C1)OC(N)=C(C#N)C2C#Cc1ccccc1` (stereo unspecified), the result was inactive.

For `O=C(O)c1cc(-c2ccc(/C=C3\NC(=O)N(c4ccc(Cl)cc4)C3=O)o2)ccc1Cl`, the outcome was inactive.

Take `CC(=O)Oc1cc(OC(C)=O)c2c(C)cc(=O)oc2c1`: the compound was classed as inactive.

Consider `COc1cc(/C=N/O)cc(Br)c1OCc1cccc(Cl)c1`, for which the call was inactive.

For the compound `Cc1ccc(-n2c(=O)c3sccc3n(Cc3cc(=O)n4ccccc4n3)c2=O)cc1`, the result was inactive.

`COc1ccc(-n2c(SCC(=O)/C(C#N)=C(\C)N)nc3ccccc3c2=O)cc1OC`: the compound was classed as inactive.

In the case of `Nc1ccc(Sc2cc(Cl)nc(N)n2)cc1`, the compound was classed as inactive.

Turning to `CCC(=O)Nc1ccc(C(=O)OCC(=O)c2ccc(C)c([N+](=O)[O-])c2)cc1`, the compound was called inactive.

`Cc1ccc(OCC(=O)Nc2c[nH]c(=O)[nH]c2=O)cc1C`: the compound was classed as inactive.

Regarding `COc1ccc(C(=O)N2CC(c3ccc(Cl)cc3)CC2=O)cc1` (stereo unspecified), the compound was called inactive.

Turning to `CSc1nc(C)c(C(=O)Nc2ccccc2)c(-c2ccco2)c1C#N`, the call was inactive.

`CCn1c2ccccc2c2cc(NC(=O)C(=O)NCC3CCCO3)ccc21` (stereo unspecified): the compound was classed as inactive.

On to `Cn1c(=NC(=O)c2ccco2)sc2ccccc21`, for which the compound was classed as inactive.

Take `Cc1ccc(C(=O)OCC(=O)c2c[nH]c3ccccc23)cc1NC(=O)c1ccco1`: the compound was called inactive.

On to `CC[C@@]12C(=O)N(c3ccc(OC)cc3)C(=O)N1[C@H](c1ccc(Cl)cc1)[C@@H]1C(=O)N(C3CCCCC3)C(=O)[C@@H]12`, for which the result was inactive.

For the compound `CCOC(=O)c1sc2nc(COC(=O)c3c(F)cccc3F)[nH]c(=O)c2c1C`, the result was inactive.

Turning to `CCOC(=O)c1sc2nc(C)[nH]c(=O)c2c1C`, the result was inactive.

`Cc1nn(Cc2ccc(F)cc2)c(C)c1NC(=O)c1cnn2c1NC(c1ccccc1)CC2C(F)(F)F` (stereo unspecified): the compound was called inactive.

`CCN(c1cc(C)cc(C)c1)S(=O)(=O)c1nnc(NC(=O)C(C)C)s1`: the compound was called inactive.

For the compound `Cc1ccc(S(=O)(=O)N2CCN(C)CC2)cc1-c1nnc2c3ccccc3c(C)nn12`, the result was inactive.

As to `O=C(c1ccc(Br)o1)N1CCN(c2ccc3nnc(-c4ccccc4)n3n2)CC1`, the compound was classed as inactive.

Turning to `COc1ccc(C(=O)O/N=C2\C(=O)N(C)c3ccccc32)cc1`, the result was inactive.

In the case of `N#Cc1cc(Cl)c(N2CCOCC2)cc1C#N`, the compound was called inactive.

In the case of `O=C(O)CSc1cn(Cc2ccccc2)c2ccccc12`, the compound was classed as inactive.

Take `O=C(Nc1cc(Cl)cc(Cl)c1)c1ccc(Cn2c(=O)[nH]c3ccsc3c2=O)cc1`: the compound was called inactive.

As to `CC1CCN(C(=O)Cn2c(=O)n(-c3ccc(F)cc3)c(=O)c3sccc32)CC1`, the call was inactive.

As to `COc1ccc(S(=O)(=O)NC(C)(C)C)cc1-c1nnc2c3ccccc3c(C)nn12`, the result was inactive.

Take `O=C1c2cccnc2C(Nc2ccc(Cl)cc2)N1Cc1cccs1` (stereo unspecified): the compound was classed as inactive.

Turning to `O=C(Nc1ccc2c(c1)CCC2)c1ccc(F)cc1`, the compound was called inactive.

For the compound `Cn1ncc(Cl)c1C(=O)Nc1ccc(Cl)cn1`, the call was inactive.

Turning to `COc1ccccc1C(=O)NCCNc1nc2cc(C)cc(C)c2cc1C#N`, the compound was classed as inactive.

Turning to `CN(C)c1ccc(C2CC(c3cccc(NS(C)(=O)=O)c3)=NN2C(=O)c2ccccc2)cc1` (stereo unspecified), the call was inactive.

As to `CCc1cccc2c(C(=O)COC(=O)c3ccccc3)c[nH]c12`, the compound was called inactive.

On to `CCc1nn(CCCC(=O)NCc2ccccc2Br)c(=O)c2cc3occc3n12`, for which the outcome was inactive.

For `Cc1ccc(CNc2ccc([N+](=O)[O-])cc2C(N)=O)cc1`, the compound was classed as inactive.

For the compound `CC(C)Cc1nc2n[nH]c(N)c2c2c1CCC2`, the compound was called inactive.

With `COc1ccc(CN2C(=O)c3cccnc3C2Nc2cc(Cl)c(OC)cc2OC)cc1` (stereo unspecified), the outcome was inactive.

As to `CC(Oc1ccccc1F)C(=O)Nc1ccc2ccccc2c1` (stereo unspecified), the result was inactive.

Take `COc1cc(OC)cc(C(=O)NCCNc2nc3cc(C)cc(C)c3cc2C#N)c1`: the outcome was inactive.

For `O=C1c2cccnc2C(Nc2ccccc2)N1Cc1ccco1` (stereo unspecified), the compound was called inactive.

With `Cc1cc(C)c2c(c1)c(C)cc1nnc(SCC(=O)NCc3ccco3)n12`, the result was inactive.

In the case of `CS(=O)(=O)N1CCC(Oc2ccccc2C(=O)N2CCN(CC3CC3)CC2)CC1`, the result was inactive.

Take `COc1cc(NC2c3ccccc3C(=O)N2Cc2ccc3c(c2)OCO3)cc(OC)c1OC` (stereo unspecified): the call was inactive.

Turning to `COc1ccc(NC2c3ccccc3C(=O)N2Cc2ccccc2Cl)cc1OC` (stereo unspecified), the compound was classed as inactive.

For `CCN(CC)S(=O)(=O)c1cc(C(=O)c2nccn2C)ccc1Cl`, the outcome was inactive.

Turning to `Cc1ccc(C2C3CSCC=C3C(C#N)=C(N)C2(C#N)C#N)cc1` (stereo unspecified), the result was inactive.

As for `O=C(CSc1ccc2ccccc2c1)NC1CCCc2ccccc21` (stereo unspecified), the call was inactive.

For the compound `CCC1CCc2c(sc(NC(C)=O)c2C#N)C1` (stereo unspecified), the outcome was inactive.

`COCCNC(=S)N1CCc2cc(OC)c(OC)cc2C1COc1cc(C)cc(C)c1` (stereo unspecified): the call was inactive.

As for `Cc1c(-c2ccccc2)c(=O)oc2ccc(O)cc12`, the compound was called inactive.

`O=C(CCCn1c(=O)c2sccc2n(Cc2cc(=O)n3ccccc3n2)c1=O)NCc1ccco1`: the outcome was inactive.

In the case of `O=C(CCn1c(=O)c2sccc2n(Cc2cc(=O)n3ccccc3n2)c1=O)NCc1ccco1`, the call was inactive.
